# Results: PubChem BioAssay (Tox21)
# Records with an inconclusive call do not appear. Where a call stands in place of a potency, no number is given. The source made the active and inactive calls. The call rests on the fitted dose curve; in most records, active means well fitted curve in the direction sought with a large enough effect in the repeat runs; inconclusive means weak or mixed curves; inactive means no such curve, though single readings can be large; an effect the other way counts as inactive or inconclusive.
# Key:
# [1] = target: Cytochrome P450 2D6 (Homo sapiens) (UniProt P10635); experiment: Cytochrome P450 Family 2 Subfamily D Member 6 (CYP2D6) small molecule antagonists: luciferase reporter qHTS assay (AID 1671196); further: nearly all actives have a fitted effect of over 50% in size
# Cytochrome P450 2D6 (Homo sapiens), sequence (P10635 whole entry, looked up): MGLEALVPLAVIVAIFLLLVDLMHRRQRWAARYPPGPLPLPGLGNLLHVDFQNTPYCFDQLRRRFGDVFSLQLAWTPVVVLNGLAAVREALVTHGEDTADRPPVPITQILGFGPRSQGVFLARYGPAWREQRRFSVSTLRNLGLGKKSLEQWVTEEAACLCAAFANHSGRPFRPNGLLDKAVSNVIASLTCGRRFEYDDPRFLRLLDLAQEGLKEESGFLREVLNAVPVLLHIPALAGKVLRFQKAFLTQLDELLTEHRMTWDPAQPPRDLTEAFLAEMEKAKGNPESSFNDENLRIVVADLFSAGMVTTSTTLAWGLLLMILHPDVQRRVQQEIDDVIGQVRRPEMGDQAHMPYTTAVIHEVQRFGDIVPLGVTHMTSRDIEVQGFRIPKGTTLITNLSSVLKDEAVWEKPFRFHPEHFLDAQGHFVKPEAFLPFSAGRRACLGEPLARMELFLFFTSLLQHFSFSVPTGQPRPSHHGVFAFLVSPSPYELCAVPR
# In short: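 Room-temperature luminescent CYP2D6 activity assay: compound preincubated 10 min with enzyme–substrate mix, NADPH-initiated reaction 1 h, detection reagent 20 min before reading.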
# [2] = target: Cytochrome P450 2C9 (Homo sapiens) (UniProt P11712); experiment: Cytochrome P450 Family 2 Subfamily C Member 9 (CYP2C9) small molecule antagonists: luciferase reporter qHTS assay (AID 1671198); further: nearly all actives have a fitted effect of over 50% in size
# Cytochrome P450 2C9 (Homo sapiens), sequence (P11712 whole entry, looked up): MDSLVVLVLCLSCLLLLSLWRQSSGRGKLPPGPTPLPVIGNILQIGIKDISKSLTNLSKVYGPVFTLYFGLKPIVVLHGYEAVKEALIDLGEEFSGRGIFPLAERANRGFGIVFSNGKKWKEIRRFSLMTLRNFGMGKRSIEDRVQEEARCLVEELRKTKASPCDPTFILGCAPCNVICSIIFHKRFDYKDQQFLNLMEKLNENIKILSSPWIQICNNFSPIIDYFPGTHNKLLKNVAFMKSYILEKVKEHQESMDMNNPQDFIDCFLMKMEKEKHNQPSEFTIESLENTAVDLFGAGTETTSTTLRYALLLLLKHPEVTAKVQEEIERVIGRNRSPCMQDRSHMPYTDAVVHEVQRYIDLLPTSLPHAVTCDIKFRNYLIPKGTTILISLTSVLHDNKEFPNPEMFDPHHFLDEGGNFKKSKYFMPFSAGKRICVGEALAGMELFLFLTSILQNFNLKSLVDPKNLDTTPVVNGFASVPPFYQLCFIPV
# In short: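 P450-Glo proluciferin substrate with CYP2C9 enzyme; 10 min RT preincubation, then NADPH regeneration 1 h at 37C; luciferin detection reagent 20 min RT, luminescence in relative luminescence units.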
# [3] = target: Voltage-gated inwardly rectifying potassium channel KCNH2 (Homo sapiens) (UniProt Q12809); experiment: Human Ether-a-go-go-Related Gene (hERG) channel small molecule antagonists: fluorescence cell-based qHTS assay (AID 1671200); further: nearly all actives have a fitted effect of over 50% in size
# Voltage-gated inwardly rectifying potassium channel KCNH2 (Homo sapiens), sequence (Q12809 whole entry, looked up): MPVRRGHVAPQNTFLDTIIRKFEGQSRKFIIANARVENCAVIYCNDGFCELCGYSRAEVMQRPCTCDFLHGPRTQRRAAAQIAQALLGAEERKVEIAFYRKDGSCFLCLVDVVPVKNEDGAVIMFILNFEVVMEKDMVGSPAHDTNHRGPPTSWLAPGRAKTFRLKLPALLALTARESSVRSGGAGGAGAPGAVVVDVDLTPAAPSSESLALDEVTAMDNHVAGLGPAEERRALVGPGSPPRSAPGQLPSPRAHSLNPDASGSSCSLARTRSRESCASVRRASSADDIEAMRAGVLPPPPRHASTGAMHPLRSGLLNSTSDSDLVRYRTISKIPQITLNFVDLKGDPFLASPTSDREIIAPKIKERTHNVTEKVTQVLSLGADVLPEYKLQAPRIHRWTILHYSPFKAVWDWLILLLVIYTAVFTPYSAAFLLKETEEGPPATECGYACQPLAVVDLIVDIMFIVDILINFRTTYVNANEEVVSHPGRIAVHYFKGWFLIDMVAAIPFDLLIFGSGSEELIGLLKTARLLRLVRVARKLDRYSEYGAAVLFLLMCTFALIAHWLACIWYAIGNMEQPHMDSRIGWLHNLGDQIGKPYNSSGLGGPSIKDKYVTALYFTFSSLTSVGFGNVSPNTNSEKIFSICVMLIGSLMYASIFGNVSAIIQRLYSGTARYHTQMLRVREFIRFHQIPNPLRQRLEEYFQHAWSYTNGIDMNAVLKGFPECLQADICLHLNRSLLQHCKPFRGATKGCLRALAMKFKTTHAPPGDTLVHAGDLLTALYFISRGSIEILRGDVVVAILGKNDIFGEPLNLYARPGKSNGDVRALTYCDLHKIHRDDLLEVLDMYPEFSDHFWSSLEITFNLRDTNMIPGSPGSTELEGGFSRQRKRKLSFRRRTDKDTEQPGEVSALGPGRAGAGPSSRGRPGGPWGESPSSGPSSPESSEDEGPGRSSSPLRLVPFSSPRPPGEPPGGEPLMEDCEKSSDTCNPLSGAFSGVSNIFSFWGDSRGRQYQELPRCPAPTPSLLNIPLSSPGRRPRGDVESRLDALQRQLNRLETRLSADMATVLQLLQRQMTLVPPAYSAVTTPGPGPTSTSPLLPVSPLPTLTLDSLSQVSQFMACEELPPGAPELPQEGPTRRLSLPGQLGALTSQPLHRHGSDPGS
# In short: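 First, 1000 cells per well are seeded and cultured overnight at 37 C. Next, FluxOR II dye is loaded for 1 h at room temperature, protected from light. After 10 more minutes, stimulus is added and fluorescence is read.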
# [4] = target: Cytochrome P450 3A4 (Homo sapiens) (UniProt P08684); experiment: Cytochrome P450 Family 3 Subfamily A Member 4 (CYP3A4) small molecule antagonists: luciferase reporter qHTS assay (AID 1671201); further: nearly all actives have a fitted effect of over 50% in size
# Cytochrome P450 3A4 (Homo sapiens), sequence (P08684 whole entry, looked up): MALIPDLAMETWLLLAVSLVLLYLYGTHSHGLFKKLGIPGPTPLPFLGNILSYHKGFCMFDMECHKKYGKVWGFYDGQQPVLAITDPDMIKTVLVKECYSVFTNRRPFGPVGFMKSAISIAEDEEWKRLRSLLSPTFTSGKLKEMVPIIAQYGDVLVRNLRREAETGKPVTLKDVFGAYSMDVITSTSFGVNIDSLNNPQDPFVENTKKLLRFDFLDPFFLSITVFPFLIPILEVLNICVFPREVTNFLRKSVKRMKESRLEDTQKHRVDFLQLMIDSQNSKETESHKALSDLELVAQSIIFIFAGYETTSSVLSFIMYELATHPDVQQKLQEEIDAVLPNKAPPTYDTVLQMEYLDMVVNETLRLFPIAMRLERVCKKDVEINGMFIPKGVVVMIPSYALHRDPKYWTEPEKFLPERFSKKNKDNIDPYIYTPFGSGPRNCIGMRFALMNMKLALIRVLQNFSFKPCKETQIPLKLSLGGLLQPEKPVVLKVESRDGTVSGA
# In short: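 Enzyme and proluciferin substrate are mixed with test chemicals for 10 min, then NADPH regeneration system drives turnover for 1 h at room temperature. A detection reagent halts the reaction; luminescence after 20 min gives relative activity.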
# [5] = target: Cytochrome P450 1A2 (Homo sapiens) (UniProt P05177); experiment: Cytochrome P450 Family 1 Subfamily A Member 2 (CYP1A2) small molecule antagonists: luciferase reporter qHTS assay (AID 1671199); further: nearly all actives have a fitted effect of over 50% in size
# Cytochrome P450 1A2 (Homo sapiens), sequence (P05177 whole entry, looked up): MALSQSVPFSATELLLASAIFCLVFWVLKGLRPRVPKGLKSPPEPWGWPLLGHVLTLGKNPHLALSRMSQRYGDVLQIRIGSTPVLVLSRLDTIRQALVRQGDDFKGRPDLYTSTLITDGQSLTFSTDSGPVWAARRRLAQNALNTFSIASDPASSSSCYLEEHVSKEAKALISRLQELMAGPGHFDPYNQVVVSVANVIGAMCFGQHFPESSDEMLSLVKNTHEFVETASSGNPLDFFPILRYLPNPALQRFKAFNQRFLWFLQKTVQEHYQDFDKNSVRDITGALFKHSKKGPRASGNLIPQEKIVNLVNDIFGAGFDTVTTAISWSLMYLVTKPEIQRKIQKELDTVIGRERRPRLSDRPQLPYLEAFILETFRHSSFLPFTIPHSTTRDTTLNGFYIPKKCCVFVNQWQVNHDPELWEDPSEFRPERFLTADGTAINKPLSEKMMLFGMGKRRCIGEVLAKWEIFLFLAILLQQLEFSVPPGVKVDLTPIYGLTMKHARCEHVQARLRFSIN
# In short: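 Room-temperature CYP1A2 reaction with proluciferin substrate: compounds added from DMSO, 10 min preincubation, NADPH regeneration for 1 h. Luciferin detection reagent then added; luminescence recorded as RLU.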
# [6] = target: Cytochrome P450 2C19 (Homo sapiens) (UniProt P33261); experiment: Cytochrome P450 Family 2 Subfamily C Member 19 (CYP2C19) small molecule antagonists: luciferase reporter qHTS assay (AID 1671197); further: nearly all actives have a fitted effect of over 65% in size
# Cytochrome P450 2C19 (Homo sapiens), sequence (P33261 whole entry, looked up): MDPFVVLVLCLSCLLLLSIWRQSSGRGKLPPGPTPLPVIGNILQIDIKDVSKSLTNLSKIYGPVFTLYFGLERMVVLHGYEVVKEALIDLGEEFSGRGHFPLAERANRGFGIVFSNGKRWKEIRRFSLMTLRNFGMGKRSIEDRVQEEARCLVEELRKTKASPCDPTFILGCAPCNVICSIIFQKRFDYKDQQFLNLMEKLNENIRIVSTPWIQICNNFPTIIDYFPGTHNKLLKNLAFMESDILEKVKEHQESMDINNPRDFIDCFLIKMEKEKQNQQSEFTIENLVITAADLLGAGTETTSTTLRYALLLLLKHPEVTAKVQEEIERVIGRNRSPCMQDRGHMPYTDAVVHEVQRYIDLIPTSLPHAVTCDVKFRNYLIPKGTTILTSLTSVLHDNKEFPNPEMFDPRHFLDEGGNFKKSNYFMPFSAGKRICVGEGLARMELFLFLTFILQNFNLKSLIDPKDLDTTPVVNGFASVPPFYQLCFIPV
# In short: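 Compounds were tested on CYP2C19 activity via proluciferin conversion to luciferin. The 37C, 1 h reaction followed NADPH addition; detection reagent stopped it.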
# Potency means the concentration at half of the fitted maximal effect.
SMILES,Potency [1],Potency [2],Potency [3],Potency [4],Potency [5],Potency [6]
CC(CCC(=O)O)C(=O)O (stereo not drawn),63.4 µM (active),inactive,inactive,inactive,,
O=C1CCCCCCCCCCOCCCCO1,inactive,,,39.9 µM (active),35.6 µM (active),
Cc1ccc(Cl)c(Nc2ccccc2C(=O)O)c1Cl,inactive,17.4 µM (active),inactive,inactive,,
O=C(CCc1ccc(O)cc1)c1c(O)cc(O)cc1O,,20.5 µM (active),inactive,12.9 µM (active),36.4 µM (active),40.8 µM (active)
CCC=CC#N,inactive,inactive,inactive,inactive,,
C=CC(=O)OCC1CC2CC1C1CCC(COC(=O)C=C)C21 (stereo not drawn),,17.8 µM (active),,,35.6 µM (active),5.03 µM (active)
CC(=O)OCC[N+](C)(C)C,inactive,inactive,inactive,inactive,24.5 µM (active),
Oc1cc2c(cc1O)[C@H]1c3ccc(O)c(O)c3OC[C@@]1(O)C2,36 µM (active),32.1 µM (active),inactive,,36 µM (active),
NNC(=O)CP(=O)(c1ccccc1)c1ccccc1,inactive,,inactive,,inactive,
CCCCOc1ccc(OCCCN2CCOCC2)cc1,27.5 µM (active),,,inactive,inactive,
CC(=O)c1ccc([N+](=O)[O-])cc1,,inactive,inactive,inactive,40 µM (active),63.4 µM (active)
C=C(C)C(=O)OCCCCCCCCCCCCC,inactive,inactive,inactive,,inactive,
C/C=C(/C(=C/C)c1ccc(O)cc1)c1ccc(O)cc1,inactive,17.4 µM (active),inactive,,inactive,
CN1C(=O)N(c2ccccc2Br)Cc2cnc(Nc3ccc4c(c3)OCC(CO)O4)nc21 (stereo not drawn),,11.2 µM (active),43.6 µM (active),inactive,28.3 µM (active),7.1 µM (active)
CCCCCC[C@@H](O)C/C=C\CCCCCCCC(=O)O,inactive,,inactive,inactive,inactive,
O=C1Cc2ccccc2N1c1c(Cl)cccc1Cl,,35.6 µM (active),19.5 µM (active),17.8 µM (active),inactive,11.2 µM (active)
Cc1ccccc1S,28.5 µM (active),45.2 µM (active),inactive,inactive,50.7 µM (active),

SMILES,Potency [1],Potency [2],Potency [3],Potency [4],Potency [5],Potency [6]
CC(=O)Nc1ccc(C)cc1C,inactive,inactive,inactive,inactive,inactive,
Nc1ncnc2c1ncn2[C@H]1CC[C@@H](CO)O1,inactive,inactive,inactive,inactive,,
CO/N=C(/C(=O)N[C@@H]1C(=O)N2C(C(=O)O)=C(COC(N)=O)CS[C@H]12)c1ccco1,inactive,,inactive,,inactive,
CCCCN1CCCC1C(=O)Nc1c(C)cc(C)cc1C (stereo not drawn),3.09 µM (active),inactive,inactive,,,
CCN(CC)CCNC(=O)COc1ccc(OC)cc1,13.8 µM (active),inactive,inactive,inactive,inactive,
COc1cc(N)c(Cl)cc1C(=O)NC1CCN(CCCOc2ccc(F)cc2)CC1OC (stereo not drawn),,inactive,,,inactive,15.5 µM (active)
Cc1ccc2c(Br)cc(Br)c(O)c2n1,inactive,,inactive,inactive,36.3 µM (active),
Nc1nnc(-c2ccc([N+](=O)[O-])o2)o1,39.9 µM (active),,inactive,inactive,39.9 µM (active),
O=C=Nc1cccc(C(F)(F)F)c1,inactive,inactive,inactive,inactive,inactive,
CC(C)COCC(CN(Cc1ccccc1)c1ccccc1)N1CCCC1 (stereo not drawn),0.0692 µM (active),,,,inactive,
CCCCCCCCCCC(=O)O,inactive,,inactive,,inactive,
CC(C)=CCC/C(C)=C/CC/C(C)=C/C(=O)OCC(=O)[C@@]1(O)CC[C@H]2[C@@H]3CCC4=CC(=O)C=C[C@]4(C)[C@H]3[C@@H](O)C[C@@]21C,,3.89 µM (active),inactive,,inactive,7.76 µM (active)
CCOc1ccc(Cc2nccc3cc(OCC)c(OCC)cc23)cc1OCC,,4.9 µM (active),,,inactive,7.76 µM (active)
COc1ccccc1N1CCN(CC(O)COc2cccc3ccccc23)CC1 (stereo not drawn),1.55 µM (active),,1.9 µM (active),inactive,,
CCOc1ccccc1O[C@H](c1ccccc1)[C@H]1CNCCO1,,inactive,inactive,,inactive,inactive
O=c1[nH]ncc2ccccc12,inactive,inactive,inactive,,,
CC=C(Cl)Cl,inactive,inactive,inactive,inactive,inactive,
